Test results from PubChem BioAssay (NCI).
About 83,000 compounds went through this panel and 20% of them were active in at least one assay; those are over-represented in the sample as a whole.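 Plates (96-well) were seeded with cells, treated with compound at one concentration, and incubated for 48 hours before percent growth was determined.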 A number with no mark means an inactive call. Activity calls are given as the source filed them. How the source made its calls: active means growth percent below 10; inactive means the rest.

What was measured:
Assay in all cases: NCI-60 one-dose screen, 48 h (100 = growth as untreated, 0 = no growth, -100 = all killed)
SK-MEL-2 melanoma = details: 10 µM unless noted
EKVX NSCLC = details: 10 µM
SN12C renal = details: 10 µM unless noted
UO-31 renal = details: 10 µM unless noted
TK-10 renal = details: 10 µM unless noted
ACHN renal = details: 10 µM unless noted
CAKI-1 renal = details: 10 µM unless noted
A498 renal = details: 10 µM unless noted
OVCAR-8 ovarian = details: 10 µM unless noted
OVCAR-5 ovarian = details: 10 µM unless noted
OVCAR-4 ovarian = details: 10 µM unless noted
SK-OV-3 ovarian = details: 10 µM unless noted
IGROV1 ovarian = details: 10 µM unless noted
OVCAR-3 ovarian = details: 10 µM unless noted
HS 578T breast = details: 10 µM unless noted
NCI/ADR-RES ovarian = details: 10 µM unless noted
CCRF-CEM leukemia = details: 10 µM
RPMI-8226 leukemia = details: 10 µM unless noted
MOLT-4 leukemia = details: 10 µM unless noted
SR leukemia = details: 10 µM unless noted

SMILES	growth (SK-MEL-2 melanoma)	growth (EKVX NSCLC)	growth (SN12C renal)	growth (UO-31 renal)	growth (TK-10 renal)	growth (ACHN renal)	growth (CAKI-1 renal)	growth (A498 renal)	growth (OVCAR-8 ovarian)	growth (OVCAR-5 ovarian)	growth (OVCAR-4 ovarian)	growth (SK-OV-3 ovarian)	growth (IGROV1 ovarian)	growth (OVCAR-3 ovarian)	growth (HS 578T breast)	growth (NCI/ADR-RES ovarian)	growth (CCRF-CEM leukemia)	growth (RPMI-8226 leukemia)	growth (MOLT-4 leukemia)	growth (SR leukemia)
CC1(c2ccc(Br)cc2)NC(=O)NC1=O (stereo not given)	122%	109%	100%	94.9%	106%	104%	97.8%	99.5%	97.9%	104%	104%	103%	102%	104%	101%	103%				
COc1cc(OC)c(NC(=O)n2ncc3cc(Nc4ncnc5ccccc45)ccc32)cc1Cl	102%	33%	95.6%	64.1%	30.8%	55.1%	53.6%	54.2%	110%	74.2%	99.8%	110%	56.4%	91.3%	112%	97.3%	102%	101%		
COc1ccc2cc(C(C)C(=O)Nc3ccc(S(=O)(=O)Nc4cc(C)on4)cc3)ccc2c1 (stereo not given)	117%	97.5%	116%	90%	103%	97.3%	86.4%		95.8%	112%	100%	101%	114%	110%		105%		96.6%	106%	100%
O=C(C(=O)N1CCOCC1)c1ccc(O[C@H]2O[C@H](CO)[C@@H](O)[C@H](O)[C@@H]2O)cc1	107%	116%	101%	91.5%	103%	95%	100%		109%	98.6%	105%	106%	106%	121%	183%	105%	109%	96.8%	103%	94.6%
CN1C(=O)C(=Cc2coc3ccc(Br)cc3c2=O)C(=O)N(C)C1=O	111%	109%	90.3%	77.3%	108%	96.8%	101%		98.5%	114%	118%	96.3%	101%	105%		97.9%	116%	108%	126%	
C[C@]12CC[C@H]3[C@@H](CC[C@H]4C[C@@H](O)CC[C@@]43C)[C@@H]1CC(=O)C2	103%	96.9%	101%	84.1%	94.2%	100%	87.6%		95.3%	94.8%	104%	118%	103%	112%		106%			85.7%	89.8%
C/C(=N\Nc1ccc(Cl)cn1)c1ccc2ccccc2n1	35.5%	11.1%	18%	2.27% (active)	56.3%	8.37% (active)	7.16% (active)	-15.7% (active)	6.73% (active)	29.9%	36.8%	1.69% (active)	16.6%	18.2%	37.7%	-0.464% (active)	3.63% (active)	11.7%		5.63% (active)
COc1cc(OC)cc(-c2ccc(-c3ccc(C(=N)N)cc3)s2)c1	-58.3% (active)	-83.6% (active)	-76.9% (active)	-78% (active)	-83.7% (active)	-90% (active)	-93.7% (active)	-92% (active)	-27.8% (active)	-82% (active)	-67.5% (active)	-81.9% (active)	-71.1% (active)	-86.2% (active)	-51.8% (active)	-51.4% (active)	-59.7% (active)	-58.2% (active)		-4.93% (active)
NCCCOc1cc(Cl)ccc1NC(=O)c1cc2ccccc2cc1OCCCN	-93.9% (active)	-16.1% (active)	19.7%	25%	-97.4% (active)	-79% (active)	59%	2.33% (active)	-73.3% (active)	-72.3% (active)	-70.6% (active)	-42.4% (active)	-43.5% (active)	-86.9% (active)	-56.4% (active)	57.2%		-43.9% (active)	-52.3% (active)	-38.9% (active)
